For 18 compounds, max response, outcome and Potency results are on record in PubChem BioAssay (NCATS).

The subject of one test is CRL-7250. The experiment in a line: Cytotoxic Profiling of Annotated Libraries Using Quantitative High-Throughput Screening (AID 1296008). For max response: % is set by controls: 0 for no effect and ±100 for the full control effect. Note: potency is the fitted concentration of half-maximal effect. Conditions: Five cell lines viability, CellTiter-Glo ATP luminescence, 48-72 h; max response: active compounds read low. In short, it runs like this: (§1)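 Cells exposed to compounds for 48 or 72 hr at 37 degrees Celsius. Viability read as ATP-coupled luminescence with CellTiter-Glo after 10 min at room temperature.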

The test system of another test is HEK293. The description is as above. The note with it: Five cell lines viability, CellTiter-Glo ATP luminescence, 48-72 h; max response: active compounds read low. The gist of the method: as §1
On the technique in general: In ATP-based viability assays light output follows the ATP content of the culture.

In test [1] the test system is HaCat. Described as above. The note with it: Five cell lines viability, CellTiter-Glo ATP luminescence, 48-72 h; max response: active compounds read low. In short, it runs like this: as §1
The subject of a further test is KB-3-1. The description is as above. Conditions: Five cell lines viability, CellTiter-Glo ATP luminescence, 48-72 h; max response: active compounds read low. In short, it runs like this:
as §1

Another test concerns NIH3T3. Described as above. Conditions: Five cell lines viability, CellTiter-Glo ATP luminescence, 48-72 h; max response: active compounds read low. The gist of the method: as §1
Test [2] relates to HACAT. The experiment in a line: qHTS assay to identify novel small-molecules to repurpose for Merkel cell carcinoma treatment (AID 1296009). Conditions: MCC and control cell lines, CellTiter-Glo viability, 72 h; at 44.8 µM (top of the series) unless noted. In short, it runs like this:
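CellTiter-Glo luminescence after 72 hr compound exposure at 37 degree celsius gave cell viability. Libraries NPC and MIPE were run as 8- and 11-point dose responses; RLUs normalized to DMSO (negative) and no-cell (cytotoxicity) controls.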
(qHTS replaces the single test concentration by a dilution series.)

Molecules are shown by their SMILES. Results filed as inconclusive are left out. Unmarked numbers belong to inactive results. Active and inactive are the calls of the source. Calls come from the whole dose curve; as a rule, active = well fitted inhibition curve with a large enough effect; inconclusive = small, poorly fitted or top-dose-only effect; inactive = flat fitted curve, though single readings scatter. Where a SMILES comes first, the peptide text is derived from it.
Note: nearly all actives have a fitted effect of over 60% in size.

As to `COC(=O)C[C@H]1C(C)(C)[C@H](OC(=O)C(C)C)C2CC3=C4CC(=O)O[C@@H](c5ccoc5)[C@]4(C)CCC3[C@@]1(C)C2=O` (stereo partly drawn), the max response in the test on CRL-7250 is 2.69%; with HEK293 it was -10.8%; in the test with KB-3-1, -0.987%; in the test with NIH3T3, 1.73%. Moreover, the result in the test with HaCat [1] was inactive. Also, in the test with HACAT [2], the outcome was “inactive [at 17.4 µM]”.

For the compound `COc1cccc2c1c(O)c(C(=O)N(C)c1ccc(C(F)(F)F)cc1)c(=O)n2C`, the max response was -1.12% in the test with CRL-7250, 3.79% with HEK293, 0.95% in the test on KB-3-1 and 2.51% in the test with NIH3T3. The call in the test on HaCat [1] and with HACAT [2] was inactive.

Turning to `CSCC[C@H](NC(=O)[C@H](CO)NC(=O)[C@H](CCC(=O)O)NC(C)=O)C(=O)N[C@H](C=O)CC(=O)O` (Ac-ESMD-aldehyde), the max response with CRL-7250 is 3.88%; in the test with HEK293, 0.953%; in the test with KB-3-1, 2.69%; in the test with NIH3T3, -20.7%. Moreover, in the test with HaCat [1], the call was inactive. The outcome with HACAT [2] is “inactive [at 9.27 µM]”.

As for `COc1cnc(-c2ccc(Cn3c(CC(C)(C)C(=O)O)c(SC(C)(C)C)c4cc(OC[C@@H]5Cc6ccccc6N5C(C)=O)ccc43)cc2)nc1`, the max response was -2.77% in the test with CRL-7250, -2.16% with HEK293, -12.4% with KB-3-1 and -14.7% in the test on NIH3T3. In addition, the outcome in the test with HaCat [1] and in the test with HACAT [2] was inactive.

Regarding `CC[C@@H]1C(=O)O[C@]23C=C[C@@H]4C(C(=O)OC)=CO[C@H](O[C@@H]12)[C@@H]43`, the max response in the test on CRL-7250 was -23.4%; with HEK293, -18.1%; in the test with KB-3-1 it was -9.89%; in the test with NIH3T3, 1.97%. Besides, the call with HaCat [1] and in the test with HACAT [2] was inactive.

Take `Cc1c(F)cc(C(=O)NC2CC2)cc1-c1ccc(C(=O)NCC(C)(C)C)cn1`: the compound was classed as inactive in the test with CRL-7250, in the test on HaCat [1] and with HACAT [2]. The max response was -4.94% in the test on HEK293, 4.19% with KB-3-1 and -1.86% in the test with NIH3T3.

Consider `C=CCC/C=C/C#CCCCCCCCC[C@H]1C(=O)O[C@H](C)[C@@H]1O`, for which the max response was 0.985% in the test with CRL-7250, -11.8% in the test on HEK293, -1.24% with KB-3-1 and 0.0642% in the test with NIH3T3. The compound was called inactive in the test on HaCat [1] and in the test with HACAT [2].

`Cc1cccc(-c2nn3c(c2-c2ccnc4ccc(C(N)=O)cc24)CCC3)n1`: the max response is 1.85% in the test with CRL-7250, 3.73% in the test with HEK293 and -5.67% in the test with NIH3T3. Moreover, the compound was classed as inactive in the test with HaCat [1], in the test on KB-3-1 and in the test with HACAT [2].

Take `CC(=O)OCC1=C[C@@H]2OC(=O)C3=CO[C@@H](O[C@@H]4O[C@H](CO)[C@@H](O)[C@H](O)[C@H]4O)[C@H]1[C@@H]32`: the max response with CRL-7250 is 2.42%; in the test on HEK293 it was 4.59%; in the test with NIH3T3, 0.706%. In addition, the outcome with HaCat [1] and in the test with KB-3-1 was inactive. Also, the outcome in the test with HACAT [2] was “inactive [at 17.4 µM]”.

Turning to `CCCO[C@@H]1O[C@H](CO)[C@@H](O)[C@H](O)[C@H]1O[C@@H]1OC[C@@H](O)[C@H](O)[C@H]1O`, the max response with CRL-7250 was 1.31%; in the test with HEK293, -4.21%; in the test on KB-3-1, 9.26%; with NIH3T3, -1.11%. The call in the test with HaCat [1] and in the test on HACAT [2] was inactive.

In the case of `O=C(/C=C/c1ccc(O)cc1)OCC1OC(O)C(OC2OC(CO)C(O)C(O)C2O)C(O)C1O` (stereo not drawn), the outcome with CRL-7250 and in the test on HaCat [1] was inactive. For the same compound, the max response is -3.95% in the test with HEK293, 8.27% with KB-3-1 and 3.74% in the test with NIH3T3. Further, the outcome in the test on HACAT [2] was “inactive [at 17.4 µM]”.

On to `C=C1CCC2(C(=O)OC3OC(CO)C(O)C(O)C3O)CCC3(C)C(=CCC4C5(C)CCC(OC6OC(CO)C(OC7OC(C)C(O)C(O)C7O)C(OC7OCC(O)C(O)C7O)C6O)C(C)(C)C5CCC43C)C2C1` (stereo not drawn), for which the max response in the test with CRL-7250 was 4.25%; in the test with HEK293, -4.7%; in the test with KB-3-1 it was 3.47%; in the test on NIH3T3, -2.38%. Besides, the compound was called inactive in the test with HaCat [1]. In addition, the outcome in the test with HACAT [2] is “inactive [at 9.27 µM]”.

For `COc1cc(O)cc(C)c1C(=O)OC1C(CO)OC(n2ccc(=O)[nH]c2=O)C1OC(C)=O` (stereo not drawn), the call with CRL-7250 and with HaCat [1] was inactive. The max response with HEK293 is 2.97%; with KB-3-1, 8.59%; in the test on NIH3T3, -1.67%. In addition, in the test with HACAT [2], the outcome is “inactive [at 17.4 µM]”.

On to `CCCSc1nc(NC2CC2c2ccc(F)c(F)c2)c2nnn(C3CC(OCCO)C(O)C3O)c2n1` (stereo not drawn), for which the call in the test on CRL-7250, in the test on HaCat [1] and with HACAT [2] was inactive. For the same compound, the Potency in the test on HEK293 is 18.4 µM (active). For the same compound, the values for the max response in the test on KB-3-1 and in the test with NIH3T3 were -19.7% and -3.04%, respectively.

In the case of `CC(=O)O[C@@H]1C[C@@H](C)[C@](O)(CCC2=CC(=O)OC2)[C@@]2(C)CCCC(C)(C)C12` (stereo partly drawn), the compound was classed as inactive in the test with CRL-7250, in the test with HaCat [1] and with HACAT [2]. In addition, the max response in the test on HEK293 is -5.82%; in the test on KB-3-1, 9.64%; with NIH3T3, 2.01%.

`CC(C)CC(c1c(O)c(C=O)c(O)c(C=O)c1O)C1CCC(C)(O)C2CC(C(C)(C)O)CCC12C` (stereo not drawn): the results for the max response with CRL-7250, in the test on HEK293 and in the test on NIH3T3 were -4.35%, -7.48% and 0.233%, respectively. Further, the call in the test with HaCat [1] and in the test on KB-3-1 was inactive. For the same compound, the outcome with HACAT [2] is “inactive [at 17.4 µM]”.

For `Cc1ccc(COC(=O)N2CC[C@@H](CNc3ncccn3)[C@@H](F)C2)cc1`, the max response in the test on CRL-7250 was -0.943%; in the test with HEK293, -31.7%; with KB-3-1, -17.2%; in the test on NIH3T3, -18.5%. In addition, the compound was called inactive with HaCat [1] and in the test with HACAT [2].

For the compound `COc1ccc(-c2ccn(CC[C@](C)(C(=O)NO)S(C)(=O)=O)c(=O)c2)c(F)c1`, the max response in the test on CRL-7250 is 2.02%; in the test on HEK293, -10.7%; in the test on NIH3T3 it was 3.1%. The compound was classed as inactive with HaCat [1], in the test on KB-3-1 and in the test on HACAT [2].
